# Laboratory results published in PubChem BioAssay (NCATS).
# Results filed as inconclusive are left out. Where a call stands in place of a potency, no number is given. The source holds several records for some structures; these can differ, active in one and inactive in another. Activity calls are given as the source filed them. Unless noted, calls come from the whole dose curve; as a rule, active = well fitted curve in the direction sought with a large enough effect; inconclusive = small, poorly fitted or top-dose-only effect, or another doubt; inactive = no such curve, though single readings can be large; an effect the other way counts as inactive or inconclusive.
# What was measured:
# [1] = biological target: ATP-dependent 6-phosphofructokinase (Trypanosoma brucei brucei) (UniProt O15648); assay: qHTS Assay to Find Inhibitors of T. brucei phosphofructokinase: hit validation (AID 492961);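 note: luminescence reports ADP formed as PFK phosphorylates fructose-6-phosphate with ATP; series mostly up to about 51 µM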
# Sequence of ATP-dependent 6-phosphofructokinase (Trypanosoma brucei brucei) (O15648 whole entry, looked up): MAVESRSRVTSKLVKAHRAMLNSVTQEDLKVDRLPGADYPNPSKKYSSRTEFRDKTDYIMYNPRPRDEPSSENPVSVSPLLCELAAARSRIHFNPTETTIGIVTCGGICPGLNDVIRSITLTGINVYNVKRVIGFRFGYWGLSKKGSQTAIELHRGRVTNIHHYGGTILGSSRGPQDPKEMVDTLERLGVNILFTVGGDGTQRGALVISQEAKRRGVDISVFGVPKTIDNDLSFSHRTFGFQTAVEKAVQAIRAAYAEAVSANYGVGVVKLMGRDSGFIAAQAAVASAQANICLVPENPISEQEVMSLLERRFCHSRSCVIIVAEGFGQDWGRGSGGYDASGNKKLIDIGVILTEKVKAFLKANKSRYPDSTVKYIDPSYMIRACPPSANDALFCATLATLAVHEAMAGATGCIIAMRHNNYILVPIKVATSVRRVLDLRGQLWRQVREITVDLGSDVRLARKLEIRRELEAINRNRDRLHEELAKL
# How it was run: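 Compounds titrated; %activity normalized to 0x and 1x enzyme controls, curve-fitted. Readout: ADP-Glo luminescence after 45 min room-temperature reaction of 1.25 nM PFK, 0.1 mM ATP, 0.5 mM F6P, pH 8.0.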
# [2] = biological target: DNA polymerase III PolC-type (Bacillus subtilis (strain 168)) (UniProt P13267); assay: qHTS Validation Assay for the Inhibitors of DNA Replication in Gram-Positive Bacteria (AID 485295);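 note: PicoGreen fluorescence of double-stranded DNA made on primed circular M13 template; series mostly up to about 57 µM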
# Sequence of DNA polymerase III PolC-type (Bacillus subtilis (strain 168)) (P13267 whole entry, looked up): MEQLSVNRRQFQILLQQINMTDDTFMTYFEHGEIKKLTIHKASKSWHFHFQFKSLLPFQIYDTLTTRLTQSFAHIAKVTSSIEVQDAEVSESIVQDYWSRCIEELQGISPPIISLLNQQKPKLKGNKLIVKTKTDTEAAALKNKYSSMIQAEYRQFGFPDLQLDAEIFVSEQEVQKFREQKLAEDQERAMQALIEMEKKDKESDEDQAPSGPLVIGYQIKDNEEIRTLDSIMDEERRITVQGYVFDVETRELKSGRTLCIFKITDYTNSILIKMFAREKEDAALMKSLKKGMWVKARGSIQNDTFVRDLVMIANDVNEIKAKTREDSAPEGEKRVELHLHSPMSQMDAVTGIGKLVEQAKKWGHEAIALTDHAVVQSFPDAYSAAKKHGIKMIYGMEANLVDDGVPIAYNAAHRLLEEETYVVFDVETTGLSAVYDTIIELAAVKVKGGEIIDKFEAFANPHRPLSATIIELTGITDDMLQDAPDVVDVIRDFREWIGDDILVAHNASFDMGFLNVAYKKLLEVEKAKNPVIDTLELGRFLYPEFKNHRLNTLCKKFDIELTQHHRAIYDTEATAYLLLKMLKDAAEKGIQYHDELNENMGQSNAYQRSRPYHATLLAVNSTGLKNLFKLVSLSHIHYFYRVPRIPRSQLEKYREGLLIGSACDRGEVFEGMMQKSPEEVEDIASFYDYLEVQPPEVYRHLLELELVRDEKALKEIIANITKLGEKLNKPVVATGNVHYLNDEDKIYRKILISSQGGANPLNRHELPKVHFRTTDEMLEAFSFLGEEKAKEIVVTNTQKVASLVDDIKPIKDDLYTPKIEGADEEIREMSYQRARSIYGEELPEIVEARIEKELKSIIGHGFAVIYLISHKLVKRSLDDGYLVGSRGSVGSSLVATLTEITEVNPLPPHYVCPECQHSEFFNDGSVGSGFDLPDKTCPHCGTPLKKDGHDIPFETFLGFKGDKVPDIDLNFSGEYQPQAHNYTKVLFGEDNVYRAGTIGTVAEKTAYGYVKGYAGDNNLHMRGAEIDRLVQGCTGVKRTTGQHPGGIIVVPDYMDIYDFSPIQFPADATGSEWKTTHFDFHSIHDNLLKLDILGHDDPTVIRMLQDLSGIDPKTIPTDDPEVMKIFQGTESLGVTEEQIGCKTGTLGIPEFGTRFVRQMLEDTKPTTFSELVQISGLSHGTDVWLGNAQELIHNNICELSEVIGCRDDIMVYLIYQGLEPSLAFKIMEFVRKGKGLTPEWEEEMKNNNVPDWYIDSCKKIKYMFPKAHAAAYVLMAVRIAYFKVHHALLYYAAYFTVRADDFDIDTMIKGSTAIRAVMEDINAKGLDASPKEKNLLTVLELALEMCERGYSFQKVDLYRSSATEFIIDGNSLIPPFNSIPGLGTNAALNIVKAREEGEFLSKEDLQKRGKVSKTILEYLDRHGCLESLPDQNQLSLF
# How it was run: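 Reconstituted B. subtilis holoenzyme (Pol III, beta clamp, SSB, primase) was preincubated with compound at room temperature, then given single-stranded circular M13Gori plus dNTPs and NTPs. EDTA-containing PicoGreen stopped the reaction, and dsDNA product was read by fluorescence.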
# [3] = biological target: Beta-2 adrenergic receptor (Homo sapiens) (UniProt P07550); assay: qHTS validation assay of beta-arrestin-biased ligands of beta2-adrenergic receptor (AID 485366)
# Sequence of Beta-2 adrenergic receptor (Homo sapiens) (P07550 whole entry, looked up): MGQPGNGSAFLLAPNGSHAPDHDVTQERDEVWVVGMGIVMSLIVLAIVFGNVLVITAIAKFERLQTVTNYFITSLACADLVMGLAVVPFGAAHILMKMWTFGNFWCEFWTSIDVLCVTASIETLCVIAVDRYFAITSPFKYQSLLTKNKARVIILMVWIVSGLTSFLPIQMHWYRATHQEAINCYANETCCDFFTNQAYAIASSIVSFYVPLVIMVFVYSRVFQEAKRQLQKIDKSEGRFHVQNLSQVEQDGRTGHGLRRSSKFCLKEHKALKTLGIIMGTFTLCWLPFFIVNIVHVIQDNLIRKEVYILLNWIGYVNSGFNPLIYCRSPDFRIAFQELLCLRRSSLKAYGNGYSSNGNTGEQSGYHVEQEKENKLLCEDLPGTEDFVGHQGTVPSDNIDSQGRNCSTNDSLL
# How it was run: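 Arrestin-recruitment (Tango) reporter: ligand-bound beta2-AR recruits beta-arrestin, releasing tTA, which upregulates luciferase. Titrations of up to 46 microM incubated 18 hr at 37 degrees C before luminescent readout.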
# [4] = biological target: Thioredoxin reductase 1, cytoplasmic (Rattus norvegicus) (UniProt O89049); assay: qHTS Assay for Substrates of Mammalian Selenoprotein Thioredoxin Reductase 1 (TrxR1) (AID 488772);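 note: NADPH fluorescence in the first read after selenite addition and not the 8 min delta; series mostly up to about 57 µM; a drop in NADPH fluorescence below the no-compound background marks a TrxR1 substrate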
# Sequence of Thioredoxin reductase 1, cytoplasmic (Rattus norvegicus) (O89049 whole entry, looked up): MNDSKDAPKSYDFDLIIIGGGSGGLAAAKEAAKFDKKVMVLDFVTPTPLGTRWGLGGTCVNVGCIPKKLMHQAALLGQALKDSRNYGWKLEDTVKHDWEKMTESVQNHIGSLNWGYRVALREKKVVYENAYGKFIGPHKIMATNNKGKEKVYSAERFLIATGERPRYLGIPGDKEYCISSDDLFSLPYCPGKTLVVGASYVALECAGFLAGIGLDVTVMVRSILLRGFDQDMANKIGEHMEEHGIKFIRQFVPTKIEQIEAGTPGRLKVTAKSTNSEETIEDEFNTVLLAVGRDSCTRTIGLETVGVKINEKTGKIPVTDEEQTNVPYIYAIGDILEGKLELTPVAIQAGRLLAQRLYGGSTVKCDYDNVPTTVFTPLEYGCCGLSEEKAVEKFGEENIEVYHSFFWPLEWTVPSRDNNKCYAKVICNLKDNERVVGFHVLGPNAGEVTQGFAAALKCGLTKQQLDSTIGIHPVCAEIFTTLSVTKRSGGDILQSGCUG
# How it was run: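 Quantitative HTS in Tris-HCl buffer at pH 7.5 with EDTA and Tween-20, using rat TrxR1, 400 uM NADPH and 400 uM selenite (final). A fall in initial NADPH fluorescence relative to background marked substrate behaviour.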
# [5] = biological target: Flap endonuclease 1 (Homo sapiens) (UniProt P39748); assay: qHTS Validation Assay for the Inhibitors of Human Flap endonuclease 1 (FEN1) (AID 488816); note: potency is the fitted concentration of half-maximal effect
# How it was run: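 Human FEN1 (10 nM) preincubated 15 min at room temperature with compounds, then flap DNA substrate added at 50 nM final. Fluorescence read at 0 and 15 min; concentration-response fitted with four-parameter Hill equation.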
# [6] = biological target: M-phase phosphoprotein 8 (Homo sapiens) (UniProt Q99549); assay: qHTS Validation Assay for Inhibitors for MPP8 Chromodomain Interactions with Methylated Histone Tails (AID 488949); note: nearly all actives have a fitted effect of over 55% in size; note: potency is the fitted concentration of half-maximal effect
# How it was run: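 MPP8 (50 nM) was preincubated with biotinylated H3(1-18)K9me3 peptide (50 nM) in PBS pH 7.4, 0.01% Tween-20 for 30 min at room temperature, then with compounds for 30 min; binding was detected by AlphaScreen.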
# [7] = biological target: Methanococcus maripaludis chaperonin (MmCpn) (UniProt Q6LX38); assay: High-Throughput Screening for Modulators of Cytosolic Chaperonin Activity: MmCpn Primary Screen (AID 488978);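 note: 50 nM MmCpn enzyme hydrolysing 30 µM ATP at 37 °C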
# Sequence of Methanococcus maripaludis chaperonin (MmCpn) (Q6LX38 1-543): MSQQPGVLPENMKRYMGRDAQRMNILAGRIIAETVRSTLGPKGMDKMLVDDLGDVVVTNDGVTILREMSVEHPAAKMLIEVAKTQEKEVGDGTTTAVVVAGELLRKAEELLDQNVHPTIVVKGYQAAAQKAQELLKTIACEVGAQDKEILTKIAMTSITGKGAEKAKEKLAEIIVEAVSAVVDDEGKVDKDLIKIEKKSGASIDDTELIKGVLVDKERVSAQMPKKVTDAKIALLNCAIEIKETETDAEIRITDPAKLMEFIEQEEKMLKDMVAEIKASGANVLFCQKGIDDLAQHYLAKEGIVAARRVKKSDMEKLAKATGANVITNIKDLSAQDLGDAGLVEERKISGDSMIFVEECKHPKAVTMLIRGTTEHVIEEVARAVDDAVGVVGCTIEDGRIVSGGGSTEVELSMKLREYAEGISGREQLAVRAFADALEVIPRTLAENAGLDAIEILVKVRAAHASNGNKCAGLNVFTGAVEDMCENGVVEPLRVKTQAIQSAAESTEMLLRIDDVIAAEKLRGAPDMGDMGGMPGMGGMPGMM
# How it was run: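 MmCpn (50 nM final) was preincubated with compound 5 min at RT, then 30 uM ATP (final) was added and the reaction ran 10 min at 37C. ADP produced was detected by Transcreener HTRF (ex 320 nm; em 590/665 nm).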
# [8] = biological target: D(1A) dopamine receptor (Homo sapiens) (UniProt P21728); assay: HTS Assay for Allosteric Agonists of the Human D1 Dopamine Receptor: Primary Screen for Agonists (AID 488981); note: potency is the fitted concentration of half-maximal effect
# Sequence of D(1A) dopamine receptor (Homo sapiens) (P21728 whole entry, looked up): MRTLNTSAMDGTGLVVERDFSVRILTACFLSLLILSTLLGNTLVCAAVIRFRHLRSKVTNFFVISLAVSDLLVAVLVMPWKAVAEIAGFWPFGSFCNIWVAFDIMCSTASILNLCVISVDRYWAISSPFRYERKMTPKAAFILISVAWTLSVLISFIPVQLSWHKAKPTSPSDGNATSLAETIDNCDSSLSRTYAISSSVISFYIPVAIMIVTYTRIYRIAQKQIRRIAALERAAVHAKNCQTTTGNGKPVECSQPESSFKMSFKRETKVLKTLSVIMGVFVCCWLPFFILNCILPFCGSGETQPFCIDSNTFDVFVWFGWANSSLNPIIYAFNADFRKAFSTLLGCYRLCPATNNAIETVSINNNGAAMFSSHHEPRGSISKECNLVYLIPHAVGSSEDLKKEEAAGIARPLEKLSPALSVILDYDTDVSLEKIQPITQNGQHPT
# How it was run: (§1)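 Tetracycline-induced HEK293 Trex D1 cells with forced coupling to calcium, loaded with no-wash calcium dye; kinetic fluorescence read 180 s after compound addition for agonism, then a further 180 s after an EC20 dopamine challenge for potentiation.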
# [9] = biological target: D(1A) dopamine receptor (Homo sapiens) (UniProt P21728); assay: HTS Assay for Allosteric Agonists of the Human D1 Dopamine Receptor: Primary Screen for Potentiators (AID 488982); note: potency is the fitted concentration of half-maximal effect
# How it was run: as §1
# [10] = qHTS Validation Assay to Find Inhibitors of Chronic Active B-Cell Receptor Signaling (AID 485345; active = well fitted curve in the direction sought with a large enough effect in the main read-out, with a control signal flat, not every such curve was filed as active)
# How it was run: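 TMD8 ABC-DLBCL cells stably carrying doxycycline-inducible IkappaBalpha–green luciferase fusion plus unfused red luciferase; compounds 46 uM to 3 nM, 4 h at 37C with doxycycline. Corrected green/red luminescence ratio normalized to 10 uM MG-132 and basal cell wells; curves fitted.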
# [11] = Quantitative high throughput screen for delayed death inhibitors of the malarial parasite plastid, 96 hour incubation (AID 488745); note: nearly all actives have a fitted effect of over 70% in size; note: potency is the fitted concentration of half-maximal effect
# How it was run: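 P. falciparum carrying an integrated firefly luciferase reporter, grown in erythrocytes (2% hematocrit, 0.1% parasitemia final) in RPMI 1640/0.5% Albumax, was exposed to compound for 96 h (two generations) at 37 C, 5% CO2. Luminescence decrease indicated growth inhibition.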
# [12] = biological target: Thioredoxin reductase 1, cytoplasmic (Rattus norvegicus) (UniProt O89049); assay: qHTS Assay for Inhibitors of Mammalian Selenoprotein Thioredoxin Reductase 1 (TrxR1) (AID 488773); details: Potency: inhibition;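 note: drop in NADPH fluorescence over an 8 min run after selenite addition; series mostly up to about 57 µM; nearly all actives have a fitted effect of over 40% in size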
# How it was run: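 Steps: enzyme (90 nM) plus NADPH (400 uM final), 5 min at ~22 deg C; compound added, 15 min; selenite (400 uM final) added; fluorescence followed for 8 min. Concentration-response curves derived from the normalized delta values.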
# [13] = biological target: Chromobox protein homolog 1 (Homo sapiens) (UniProt P83916); assay: qHTS Validation Assay for Inhibitors of HP1-beta Chromodomain Interactions with Methylated Histone Tails (AID 488953);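 note: loss of AlphaScreen luminescence from HP1-beta binding biotinylated H3K9me3 peptide; series mostly up to about 110 µM; nearly all actives have a fitted effect of over 50% in size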
# Sequence of Chromobox protein homolog 1 (Homo sapiens) (P83916 whole entry, looked up): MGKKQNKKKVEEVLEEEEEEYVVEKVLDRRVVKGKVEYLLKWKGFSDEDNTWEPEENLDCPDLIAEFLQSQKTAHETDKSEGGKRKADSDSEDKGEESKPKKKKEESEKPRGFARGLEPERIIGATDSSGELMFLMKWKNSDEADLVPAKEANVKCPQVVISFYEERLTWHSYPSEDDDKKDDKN
# How it was run: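 HP1-beta (50 nM) was preincubated 30 min at room temperature with biotinylated H3(1-18)K9me3 peptide (50 nM) in PBS pH 7.4, 0.01% Tween-20, then with compounds 30 min. AlphaScreen signal was read after streptavidin donor/nickel chelate acceptor beads (10 ug/mL final).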
# [14] = biological target: Thyrotropin receptor (Homo sapiens) (UniProt P16473); assay: qHTS Assay for Antagonists of the Thyroid Stimulating Hormone Receptor (AID 488980); note: series mostly up to about 58 µM
# How it was run: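 HEK293 cells transfected with human TSHR, suspended in HEPES-buffered HBSS with 70 uM RO 20-1724, were treated with compounds plus TSH at EC80 (4 nM final). cAMP was measured by competitive HTRF (cryptate anti-cAMP antibody, cAMP-d2 acceptor).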
# [15] = biological target: D(1A) dopamine receptor (Homo sapiens) (UniProt P21728); assay: HTS Assay for Allosteric Agonists of the Human D1 Dopamine Receptor: Primary Screen for Antagonists (AID 488983);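 note: calcium flux response to an EC80 dopamine challenge measured with no-wash dye; nearly all actives have a fitted effect of over 65% in size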; note: potency is the fitted concentration of half-maximal effect
# How it was run: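 Tetracycline-induced HEK293 T-REx cells expressing force-coupled D1 were plated overnight at 30 C, dye-loaded for calcium, and read kinetically. Compounds were pinned in, then an EC80 dopamine challenge followed after 180 s to reveal antagonism.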
# [16] = Quantitative high throughput screen for delayed death inhibitors of the malarial parasite plastid, 48 hour incubation (AID 488752); note: nearly all actives have a fitted effect of over 65% in size; note: potency is the fitted concentration of half-maximal effect
# How it was run: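 Erythrocytes infected with P. falciparum carrying an integrated firefly luciferase reporter (2% hematocrit, 0.1% parasitemia final) were exposed to compounds in RPMI 1640/0.5% Albumax for 48 h at 37 C, 5% CO2. Growth inhibition was scored as reduced luminescence.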
# [17] = biological target: Transient receptor potential cation channel subfamily V member 1 (Homo sapiens) (UniProt Q8NER1); assay: HTS Assay for Compounds that Act as Enhancers of the Vanilloid Receptor 1 (AID 488979)
# Sequence of Transient receptor potential cation channel subfamily V member 1 (Homo sapiens) (Q8NER1 whole entry, looked up): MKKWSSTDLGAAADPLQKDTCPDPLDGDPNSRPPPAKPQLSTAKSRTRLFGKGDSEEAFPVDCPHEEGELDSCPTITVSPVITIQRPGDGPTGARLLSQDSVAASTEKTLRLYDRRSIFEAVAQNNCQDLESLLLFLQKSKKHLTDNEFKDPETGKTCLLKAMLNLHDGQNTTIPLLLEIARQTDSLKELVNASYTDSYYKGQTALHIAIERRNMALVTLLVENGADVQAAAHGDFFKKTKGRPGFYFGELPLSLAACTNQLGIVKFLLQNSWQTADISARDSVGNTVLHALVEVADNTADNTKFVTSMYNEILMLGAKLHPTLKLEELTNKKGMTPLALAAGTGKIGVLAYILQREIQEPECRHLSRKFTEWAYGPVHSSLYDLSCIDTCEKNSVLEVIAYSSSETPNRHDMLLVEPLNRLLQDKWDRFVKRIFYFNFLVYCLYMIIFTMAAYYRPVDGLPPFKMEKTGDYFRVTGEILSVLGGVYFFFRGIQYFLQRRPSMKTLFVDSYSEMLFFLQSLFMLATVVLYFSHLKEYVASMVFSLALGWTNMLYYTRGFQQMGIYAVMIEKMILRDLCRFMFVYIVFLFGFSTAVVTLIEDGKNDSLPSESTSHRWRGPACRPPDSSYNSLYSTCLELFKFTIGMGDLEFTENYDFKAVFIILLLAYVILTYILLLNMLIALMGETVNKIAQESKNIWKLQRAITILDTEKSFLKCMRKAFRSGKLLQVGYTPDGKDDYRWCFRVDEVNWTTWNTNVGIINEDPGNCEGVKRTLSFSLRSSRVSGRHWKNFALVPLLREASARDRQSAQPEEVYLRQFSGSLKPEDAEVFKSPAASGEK
# How it was run: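 TRPV1 cells loaded with Fluo-8 calcium dye; compound added and Ca2+ signal (ex 480/em 520 nm) followed 3 min, then capsaicin at EC20 added and read 2 more min to detect enhancement.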
SMILES,Potency [1],Potency [2],outcome [3],outcome [4],Potency [5],Potency [6],outcome [7],Potency [8],Potency [9],Potency [10],Potency [11],Potency [12],Potency [13],outcome [14],Potency [15],Potency [16],outcome [17]
CS(=O)(=O)CCNCc1ccc(-c2ccc3ncnc(Nc4ccc(OCc5cccc(F)c5)c(Cl)c4)c3c2)o1,inactive,–,–,–,–,–,–,–,–,–,–,–,–,–,–,–,–
O=C1Cc2cc(CCN3CCN(c4nsc5ccccc45)CC3)c(Cl)cc2N1,–,inactive,inactive,inactive,inactive,inactive,inactive,inactive,inactive,–,–,–,–,–,–,–,–
CCOC(=O)c1ncn2c1CN(C)C(=O)c1cc(F)ccc1-2,–,inactive,inactive,–,–,inactive,inactive,inactive,inactive,inactive,inactive,inactive,inactive,inactive,inactive,–,–
NCCc1cnc[nH]1,–,inactive,inactive,–,inactive,inactive,inactive,inactive,inactive,inactive,inactive,inactive,inactive,inactive,inactive,inactive,inactive
OCCN(CCO)c1nc(N2CCCCC2)c2nc(N(CCO)CCO)nc(N3CCCCC3)c2n1,–,inactive,inactive,inactive,inactive,inactive,inactive,10 µM (active),2.91 µM (active),–,10.4 µM (active),–,inactive,–,–,9.28 µM (active),–
CC1(CN2CCC(n3c(=O)[nH]c4ccccc43)CC2)OCc2ccccc2-n2cccc21 (stereo unspecified),inactive,–,–,–,–,–,–,–,–,–,–,–,–,–,–,–,–
COc1cc2c(c(OC)c1OC)-c1ccc(OC)c(=O)cc1[C@@H](NC(C)=O)CC2,inactive,inactive,inactive,inactive,–,inactive,inactive,inactive,inactive,–,inactive,–,–,inactive,inactive,inactive,inactive
CN(C)CCC=C1c2ccccc2C=Cc2ccccc21,inactive,inactive,inactive,inactive,inactive,inactive,inactive,inactive,inactive,–,–,inactive,inactive,inactive,1 µM (active),–,–
CCOC(=O)Nc1ccc(NCc2ccc(F)cc2)nc1N,inactive,inactive,inactive,inactive,–,39.8 µM (active) and inactive,inactive,inactive,inactive,–,–,–,–,inactive,inactive,–,inactive
CN(C)CCOC(c1ccccc1)c1ccccc1,–,–,inactive,inactive,inactive,–,inactive,inactive,inactive,inactive,inactive,–,inactive,inactive,inactive,inactive,inactive
OCCN1CCN(CCCN2c3ccccc3Sc3ccc(C(F)(F)F)cc32)CC1,–,inactive,inactive,inactive,inactive,–,inactive,inactive,–,–,–,inactive,–,inactive,–,–,–
CN1CCN(C2=Nc3cc(Cl)ccc3Nc3ccccc32)CC1,–,inactive,inactive,–,–,–,inactive,–,–,inactive,–,–,–,inactive,–,–,–
Cc1cn([C@H]2C=C[C@@H](CO)O2)c(=O)[nH]c1=O,inactive,inactive,inactive,inactive,inactive,inactive,inactive,inactive,inactive,inactive,–,–,inactive,inactive,inactive,inactive,inactive
C[C@H]1c2cccc(O)c2C(O)=C2C(=O)[C@]3(O)C(O)=C(C(N)=O)C(=O)[C@@H](N(C)C)[C@@H]3[C@@H](O)[C@@H]21,–,inactive,inactive,inactive,23.8 µM (active),inactive,inactive,inactive,–,inactive,–,inactive,–,–,inactive,–,–
